Source: PubChem BioAssay AID933 (National Center for Advancing Translational Sciences (NCATS), 2007)
Results filed as inconclusive are left out. Where a call stands in place of a potency, no number is given. Values without a mark were called inactive. The source made the active and inactive calls. Calls come from the whole dose curve; as a rule, active = well fitted activation curve with a large enough effect in the signal ratio, with a control signal flat; inconclusive = small, poorly fitted or top-dose-only effect, or a change in a side signal; inactive = flat fitted curve, though single readings scatter; the % refers to the signal ratio.
Potency is the fitted concentration of half-maximal effect.
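Throughout, for activation: HEK 293 cells stably expressing human TSHR with RO 20-1724 phosphodiesterase inhibitor.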

The molecules below were run against Thyrotropin receptor (Homo sapiens) (UniProt P16473) (assay: Secondary Concentration-Response Assay for Agonists of the Thyroid Stimulating Hormone Receptor: HTRF Activity Detection). Settings: HEK293-TSHR cells, cAMP HTRF ratio, 30 min; series mostly up to 91.7 µM.
Chain of Thyrotropin receptor (Homo sapiens) (P16473 whole entry, looked up): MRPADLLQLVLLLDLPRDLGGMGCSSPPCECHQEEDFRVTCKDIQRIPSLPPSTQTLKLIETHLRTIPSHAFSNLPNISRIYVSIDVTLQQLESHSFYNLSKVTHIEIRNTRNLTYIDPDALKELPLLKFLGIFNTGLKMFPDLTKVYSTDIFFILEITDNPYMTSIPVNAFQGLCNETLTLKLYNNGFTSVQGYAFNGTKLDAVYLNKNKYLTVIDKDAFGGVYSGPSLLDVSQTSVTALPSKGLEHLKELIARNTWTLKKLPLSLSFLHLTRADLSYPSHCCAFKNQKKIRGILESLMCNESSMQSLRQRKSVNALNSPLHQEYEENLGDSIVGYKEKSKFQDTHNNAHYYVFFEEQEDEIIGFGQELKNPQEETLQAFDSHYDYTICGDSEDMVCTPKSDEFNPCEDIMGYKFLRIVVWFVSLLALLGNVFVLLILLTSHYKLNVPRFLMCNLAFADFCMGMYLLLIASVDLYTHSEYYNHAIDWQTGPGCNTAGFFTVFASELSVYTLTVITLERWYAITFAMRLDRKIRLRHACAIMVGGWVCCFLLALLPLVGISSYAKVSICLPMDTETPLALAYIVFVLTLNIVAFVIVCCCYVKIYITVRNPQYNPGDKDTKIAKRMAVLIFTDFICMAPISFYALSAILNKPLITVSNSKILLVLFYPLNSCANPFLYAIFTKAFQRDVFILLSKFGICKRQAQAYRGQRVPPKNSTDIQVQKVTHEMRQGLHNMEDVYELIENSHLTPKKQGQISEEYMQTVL
Text: NIH Chemical Genomics Center [NCGC]
NIH Molecular Libraries Screening Centers Network [MLSCN]
PI Name: Dr. Marvin Gershengorn, NIH
Confirmation of Thyroid Stimulating Hormone Receptor Agonists
TSH is an alpha/beta heterodimeric glycoprotein hormone secreted from the anterior pituitary gland which belongs to the glycoprotein hormone family. The actions of TSH are mediated by a seven-transmembrane receptor, which upon TSH binding couples preferentially to the G-alpha (s) protein (Gs), resulting in activation of adenylate cyclase and increase in cyclic adenosine 3', 5' monophosphate (cAMP). The TSH receptor (THSR) is mainly expressed in thyroid follicular cells and regulates their growth and function. Recombinant TSH is used to activate TSHR in patients with thyroid cancer receiving thyroid hormone suppression therapy and to screen for residual tumor after surgery, but it is expensive and must be administered intramuscularly. An orally active small molecule TSHR agonist would serve as an invaluable research tool for studying TSHR pharmacology and physiology, and would have multiple advantages in therapeutic settings. However, no selective small molecule agonist of the TSH receptor exists, and no small molecule screen for TSHR agonists has ever been reported.
A confirmatory assay of putative TSHR agonists was conducted on a different TSHR transfected HEK 293 cell line, using an orthogonal detection technology to measure cAMP stimulation: antibody-based Homogeneous Time Resolved Fluorescence (HTRF).
NCGC Assay Protocol Summary:
Homogeneous Time Resolved Fluorescence (HTRF) cAMP Assay. HEK 293 cells stably transfected with a vector containing the TSHR and maintained under hygromycin selection were obtained from the laboratory of Dr. Marvin Gershengorn. Compounds were assayed using a HTRF cAMP detection kit (Cisbio) on the TSHR transfected cell line. Briefly, 750 cells were plated in 2.5 ul/well of complete media (DMEM containing 10 % FCS, and 100 uM RO 20-1724) in 1536 well solid bottom white plates and 23 nl/well compound in DMSO solution or controls was added. Following 30 minute incubation at room temperature, 2.5 ul/well of labeled d2 cAMP and 2.5 ul/well of anti-cAMP antibody (both diluted 1:20 in lysis buffer) were added to each well using a flying reagent dispenser (Aurora Discovery, San Diego) . Plates were measured using the Envision plate reader (PerkinElmer, Boston, MA) with excitation at 330 nm and emissions of 615 nm and 660 nm.
Keywords: Thyroid-stimulating hormone TSH, TSHR, TSHR agonist, quantitative high throughput screening, qHTS, HTS, probe identification, CNG, cAMP, cyclic nucleotide gated ion channel PubChem
For `CCN(CC)CCN1C(=O)c2ccccc2NC1c1ccc(OC)c(COc2ccc(NC(C)=O)cc2)c1` (stereo not given), the Potency was “inactive”.
With `COCCNC(=O)C(c1ccccc1)N(Cc1cccs1)C(=O)Cn1nnc2ccccc21` (stereo not given) the activation was -0.712% [at 0.00035 µM].
`CC1(c2ccccn2)Nc2ccccc2-c2nc3ccccc3n21` (stereo not given) showed an activation of -0.34% [at 0.00035 µM].
`CCN(CC)CCN1C(=O)c2ccccc2NC1c1cc(OC)c(OC)c(OC)c1` (stereo not given) was tested, and the Potency was “inactive”.
With `COc1ccc(C2Nc3cccc(O)c3C(=O)N2Cc2ccccc2)cc1COc1ccc(NC(C)=O)cc1` (stereo not given) the Potency was 7.94 µM (active).
In the case of `COc1ccc(N2C(=O)c3ccccc3NC2c2ccc(OC)c(COc3ccc(NC(C)=O)cc3)c2)cc1` (stereo not given), the Potency is reported as “inactive”.
With `CCCN1C(=O)c2ccccc2NC1c1ccc(OC)c(COc2ccc([N+](=O)[O-])cc2)c1` (stereo not given) the Potency was “inactive”.
In the case of `Cc1sc2ncn(/N=C/c3cn(-c4ccccc4)nc3-c3ccccc3)c(=O)c2c1C`, the Potency is reported as “inactive”.
Work on `CCC(C)(C)n1nnnc1CN(Cc1ccco1)Cc1cc2cc3c(cc2[nH]c1=O)OCO3` yielded an activation of 0.108% [at 0.00035 µM].
For `COc1ccc(/C=N/O)cc1COc1ccc(NC(C)=O)cc1`, the Potency was “inactive”.
In the case of `O=C(COC(=O)C12CC3CC(CC(C3)C1)C2)NCC1CCCO1` (stereo not given), the Potency is reported as “inactive”.
In the case of `COc1ccc(C2Nc3ccccc3C(=O)N2Cc2ccco2)cc1COc1ccc(NC(C)=O)cc1` (stereo not given), the Potency is reported as 15.8 µM (active).
Molecule `Cc1cc(C)n(S(=O)(=O)c2cc(C(=O)O)c(Cl)cc2Cl)n1` has an activation of -0.754% [at 0.00035 µM].
`Cc1cc(=O)[nH]c(SCCOc2ccc3c(c2)CCC3)n1` showed an activation of 0.323% [at 0.00035 µM].
With `COc1ccc(C2Nc3ccccc3C(=O)N2Cc2ccccc2)cc1COc1ccccc1F` (stereo not given) the Potency was “inactive”.
In the case of `O=C1c2ccccc2NC(c2ccccc2O)N1Cc1ccccc1` (stereo not given), the Potency is reported as “inactive”.
`COc1ccc(C2Nc3ccccc3C(=O)N2Cc2ccco2)cc1OC` (stereo not given) was tested, and the Potency was “inactive”.
For `Nc1ccccc1C(=O)NCc1ccco1`, the Potency was “inactive”.
`CC(C)Oc1ccccc1C1Nc2ccccc2C(=O)N1c1ccc2c(c1)OCCO2` (stereo not given) was tested, and the Potency was “inactive”.
`COc1cc(C2Nc3ccccc3C(=O)N2Cc2ccco2)ccc1O` (stereo not given) was tested, and the Potency was “inactive”.
With `COc1cc(C2Nc3ccccc3C(=O)N2c2ccccc2)ccc1O` (stereo not given) the Potency was “inactive”.
`CCOc1ccc(S(=O)(=O)NCc2ccccc2Cl)cc1C(N)=O` was tested, and the Potency was “inactive”.
With `CCCN1C(=O)c2ccccc2NC1c1ccc(OC)c(COc2ccc([N+](=O)[O-])c(C)c2)c1` (stereo not given) the Potency was “inactive”.
With `COc1ccc(C2=Nn3c(nnc3-c3ccccc3OC)SC2)cc1OC` the Potency was “inactive”.
`COc1ccc(C2Nc3ccc(NC(C)=O)cc3C(=O)N2Cc2cccc(Cl)c2)cc1COc1ccc(NC(C)=O)cc1` (stereo not given) was tested, and the Potency was 7.94 µM (active).
In the case of `COc1ccc(-c2nc3ccccc3c(=O)n2Cc2ccco2)cc1COc1ccc(NC(C)=O)cc1`, the Potency is reported as 17.8 µM (active).
For `COc1ccc(C2Nc3ccccc3C(=O)N2Cc2ccco2)cc1COc1ccc([N+](=O)[O-])c(C)c1` (stereo not given), the Potency was “inactive”.
`Cc1ccccc1NC(=O)CSc1nnc(-c2ccoc2C)n1CCc1ccccc1` showed an activation of -0.0378% [at 0.00035 µM].
`CCC(=O)Nc1ccc(OCc2cc(C3Nc4ccccc4C(=O)N3Cc3ccccc3)ccc2OC)cc1` (stereo not given) was tested, and the Potency was “inactive”.
In the case of `COc1ccc(CN(Cc2ccccc2)C(=O)c2ccccc2O)cc1`, the Potency is reported as “inactive”.
In the case of `COc1ccc(C2Nc3ccccc3C(=O)N2c2ccc(F)cc2)cc1Cn1nnc2ccccc21` (stereo not given), the Potency is reported as “inactive”.
Molecule `CN1C(=O)N(C)C2(c3ccccc3)Nn3c(s/c(=C/c4ccco4)c3=O)=NC12c1ccccc1` (stereo not given) has an activation of 0.345% [at 0.00035 µM].
With `O=C1c2ccccc2NC(c2ccc(O)cc2)N1Cc1ccco1` (stereo not given) the Potency was “inactive”.
For `COc1ccc(C2Cc3ccccc3C(=O)N2Cc2ccccc2)cc1COc1ccc(NC(C)=O)cc1` (stereo not given), the Potency was 10 µM (active).
`CCOC(=O)C1C(=O)Nc2nc(C)nn2C1c1ccccc1` (stereo not given) was tested, and the activation was 2.16% [at 0.00035 µM].
In the case of `COc1ccc(/C=N/n2cncn2)cc1COc1ccc(NC(C)=O)cc1`, the Potency is reported as “inactive”.
`COc1cccc(C(c2nnnn2Cc2ccccc2)N2CCN(C(=O)c3ccco3)CC2)c1OC` (stereo not given) gave an activation of 0.497% [at 0.00035 µM].
Work on `Cc1ccccc1-n1nc(C)c2cc(C(=O)N3CCN(S(=O)(=O)c4ccc(F)cc4)CC3)sc21` yielded an activation of 0.202% [at 0.00035 µM].
In the case of `COCCNC(=O)C(c1ccc(C)o1)N(C(=O)c1snc(C(N)=O)c1N)c1ccc(C)cc1` (stereo not given), the activation is reported as -0.472% [at 0.00035 µM].
Work on `COc1ccc(-c2cc(C(F)(F)F)nc(SCCC(=O)N3CCOCC3)n2)cc1` yielded an activation of 0.123% [at 0.00035 µM].
